Experimental data taken from PubChem BioAssay AID488807 (Broad Institute, 2010).
Measured potencies and affinities stand elsewhere. Records with an inconclusive call do not appear. Activity calls are given as the source filed them. The rule behind the calls is not given here.

experiment: growth inhibition of resistant C. albicans, dose response, CaCi-8, fluconazole, Alamar Blue, dry powder (AID 488807); conditions: C. albicans CaCi-8 + fluconazole, 48 h; series mostly up to 26 µM; activity change, negative = inhibition: at the top concentration

Structure (SMILES) | activity change, negative = inhibition
O=C(Cn1nc(-c2ccccc2)c2ccccc21)NCc1ccc(Cl)cc1 | 8.2% (inactive)
O=C(Cn1c2ccccc2c2nc3n(c(=O)c21)CCS3)NCCc1ccc(Cl)cc1 | 8.23% (inactive)
COc1ccc(OC)c2c(C)cc(N3CCN(C(=O)c4ccc(Cl)cc4)CC3)nc12 | -9.04% (inactive)
O=C(Cn1nc(C(=O)N2CCCCC2)c2ccccc21)N1CCOCC1 | 0.822% (inactive)
O=C(Cn1nc(-c2ccccc2)c2ccccc21)N1CCc2ccccc2C1 | -18.9% (inactive)
COc1ccc2c(c1)c1nc3n(c(=O)c1n2CC(=O)N1CCC(Cc2ccccc2)CC1)CCS3 | 8.79% (inactive)
O=S(=O)(c1ccc(Cl)cc1)N1CCN(c2ccnc3cc(Cl)ccc23)CC1 | 1.53% (inactive)
CCOC(=O)c1c2ccccc2nn1Cc1ccc(Cl)cc1 | 62.6% (inactive)
c1ccc(-c2n[nH]c3ccccc23)cc1 | 66.6% (inactive)
O=C(O)c1nn(Cc2ccc(Cl)cc2)c2ccccc12 | 26.9% (inactive)
CCOC(=O)c1nn(Cc2ccc(Cl)cc2)c2ccccc12 | 10.8% (inactive)
Cc1nn(S(C)(=O)=O)c2ccccc12 | -59% (inactive)
O=C(Cn1c2ccccc2c2nc3n(c(=O)c21)CCCS3)c1ccc(F)cc1 | -16.2% (inactive)
COc1ccc2c(c1)c1nc3n(c(=O)c1n2CC(=O)N1CCC(C)CC1)CCS3 | 13% [at 2.6 µM] (inactive)
O=C(c1ccc(Cl)cc1)N1CCN(c2cc(C(F)(F)F)nc3ccccc23)CC1 | -34.6% (inactive)
O=C(Cn1nc(-c2ccccc2)c2cc(Cl)ccc21)N1CCOCC1 | -27.7% (inactive)
COC(=O)Cn1nc(C)c2ccccc21 | -0.346% (inactive)
CCCNC(=O)Cn1nc(-c2ccccc2)c2cc(Cl)ccc21 | 77.3% (inactive)
CCCNC(=O)Cn1nc(-c2ccccc2)c2ccccc21 | 101% (inactive)
